# Assay results taken from PubChem BioAssay (NCATS).
# Values joined by “and” are separate entries in the source; they are usually repeats but may differ in a detail not shown here. Equal values may be shown once. Inconclusive results are not listed. A call without a number means that no potency is given here. More than one record can exist for a structure, and the calls need not agree. Active and inactive are the calls of the source. Unless noted, calls follow the shape of the dose curve; as a rule, active = well fitted curve in the direction sought with a large enough effect; inconclusive = small, poorly fitted or top-dose-only effect, or another doubt; inactive = no such curve, though single readings can be large; an effect the other way counts as inactive or inconclusive.
# What was measured:
# [1] = Primary qHTS for inhibitors of La Crosse Virus (LACV) - induced cell death in SH-SY5Y cells (AID 1508616);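 also: top concentration of the series differs between compounds; higher means more rescue of cells from virus-induced death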
# In short: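 Screening measures cell viability in LACV-infected SH-SY5Y cultures. Compound was added before virus (0.01 MOI), and ATP was detected by luminescence 6 days later.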
# [2] = target: Calcium and integrin-binding protein 1 (Homo sapiens) (UniProt Q99828); experiment: Primary qHTS for Identification of Calcium Integrin Binding Protein 1 (CIB1) Competitor (AID 1508620);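 also: GST tagged CIB1 binding a fluorescein labelled alphaIIb integrin peptide tracer; top concentration of the series differs between compounds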
# In short: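 Fluorescence polarization competition: GST-tagged CIB1 (1 uM final) preincubated with compound 15 min at room temperature, then FITC-labelled alphaIIb peptide (100 nM final) added. After 15 min at room temperature, polarization read at Ex 480/Em 540.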
# [3] = Primary qHTS for small molecule stabilizers of the endoplasmic reticulum resident proteome: Secreted ER Calcium Modulated Protein (SERCaMP) assay (AID 1508630)
# In short: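 The SH-SY5Y reporter protocol was run at 3 concentrations up to 38.3 uM (primary) or 11 concentrations (follow-up): 16 h compound, 100 nM thapsigargin for 4 h, then extracellular luciferase luminescence.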
# [4] = A High-Content qHTS Against Drug Library for the Identification of Small Molecules that Inhibit DYT1 Early Onset Primary Dystonia-Associated Cell Pathology (AID 1645839; calls by dose curve; also: series mostly up to about 46 µM)
# In short: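 Cells were seeded and left for 24 h, then dosed with compound alongside tetracycline induction of mutant EGFP-TorsinA. They were incubated for 48 h, fixed in 4% paraformaldehyde, permeabilized and imaged for mislocalization (%pathology) and cell count.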
# [5] = target: Cytochrome P450 2C9 (Homo sapiens) (UniProt P11712); experiment: Cytochrome P450 family 2 subfamily C member 9 (CYP2C9) small molecule antagonists: luciferase biochemical (cell-free) qHTS assay (AID 1645842; active = well fitted curve in the direction sought with a large enough effect in the repeat runs; an effect the other way counts as inactive or inconclusive; also: nearly all actives have a fitted effect of over 55% in size; also: potency is read from the fitted curve at half-maximal effect)
# In short: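 P450-Glo CYP2C9 system: proluciferin substrate with enzyme in mix containing 0.4% BSA, 10 min at room temperature, then NADPH regeneration solution added and incubated 1 h at 37C. Detection reagent stopped reaction; luminescence read after 20 min as RLU.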
# [6] = Primary qHTS for inhibitors of nuclear receptor binding SET domain protein 2 (NSD2) in an isogenic RCH-ACV NSD2 p.E1099K mutant (9B) (AID 1645876); also: nearly all actives have a fitted effect of over 70% in size; also: potency is read from the fitted curve at half-maximal effect
# [7] = Primary qHTS for inhibitors of nuclear receptor binding SET domain protein 2 (NSD2) in an RCH-ACV wild type WT cells (2C) (AID 1645877); also: nearly all actives have a fitted effect of over 70% in size; also: potency is read from the fitted curve at half-maximal effect
# [8] = target: Cytochrome P450 2D6 (Homo sapiens) (UniProt P10635); experiment: Cytochrome P450 family 2 subfamily D member 6 (CYP2D6) small molecule antagonists: luciferase biochemical (cell-free) qHTS assay (AID 1645840; active = well fitted curve in the direction sought with a large enough effect in the repeat runs; an effect the other way counts as inactive or inconclusive; also: nearly all actives have a fitted effect of over 55% in size; also: potency is read from the fitted curve at half-maximal effect)
# In short: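 P450-Glo CYP2D6 system: proluciferin substrate converted by enzyme to luciferin, read by luminescence proportional to activity. Enzyme-substrate mix with compound 10 min at room temperature, then NADPH regeneration 1 h before detection reagent.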
# [9] = target: Rap guanine nucleotide exchange factor 3 (Homo sapiens) (UniProt O95398); experiment: Confirmatory qHTS for antagonist of cAMP-regulated guanine nucleotide exchange factor 3 (EPAC1) (AID 1645880); also: nearly all actives have a fitted effect of over 55% in size
# In short: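 Released BODIPY-GDP fluoresces less than Rap1-bound BODIPY-GDP; the signal is followed at 480/540 nm at 5-min intervals over 30 min, after 5 min at room temperature. Reactions contain 100 nM EPAC1, 250 nM RAP1B-BODIPY-GDP and 50 uM GDP; results are normalized to ATA and DMSO.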
# [10] = target: Rap guanine nucleotide exchange factor 3 (Homo sapiens) (UniProt O95398); experiment: Confirmatory qHTS for agonist of cAMP-regulated guanine nucleotide exchange factor 3 (EPAC1) (AID 1645881);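 also: EPAC1 catalysed release of BODIPY-GDP from Rap1B seen as fluorescence loss; nearly all actives have a fitted effect of over 75% in size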
# [11] = target: Rap guanine nucleotide exchange factor 4 (Homo sapiens) (UniProt Q8WZA2); experiment: Confirmatory qHTS for agonist of cAMP-regulated guanine nucleotide exchange factor 4 (EPAC2) (AID 1645884);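 also: nucleotide exchange releases bodipy-GDP from Rap1 and this lowers its fluorescence; nearly all actives have a fitted effect of over 65% in size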
# [12] = Counterscreen qHTS for small molecule stabilizers of the endoplasmic reticulum resident proteome: GLuc-NoTag assay (AID 1508627);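 also: SH-SY5Y cells given compound then 100 nM thapsigargin to empty ER calcium; series mostly up to about 76 µM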
# In short: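 Counterscreen line: SH-SY5Y-GLuc-NoTag. Seed, 5 h; compound, 19 h; thapsigargin 100 nM, 4 h; 37C/5% CO2. Readout: secreted GLuc luminescence, coelenterazine 0.07x final, no lysis.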
# Papain (Carica papaya) = Papain (Carica papaya) (UniProt P00784); experiment: Primary qHTS assay for inhibitors of the protease papain (AID 1645873);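 also: papain turnover of Z-FR-AMC read as the AMC fluorescence gain over 10 min; series mostly up to about 50 µM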
# Sequence of Papain (Carica papaya) (P00784 whole entry, looked up): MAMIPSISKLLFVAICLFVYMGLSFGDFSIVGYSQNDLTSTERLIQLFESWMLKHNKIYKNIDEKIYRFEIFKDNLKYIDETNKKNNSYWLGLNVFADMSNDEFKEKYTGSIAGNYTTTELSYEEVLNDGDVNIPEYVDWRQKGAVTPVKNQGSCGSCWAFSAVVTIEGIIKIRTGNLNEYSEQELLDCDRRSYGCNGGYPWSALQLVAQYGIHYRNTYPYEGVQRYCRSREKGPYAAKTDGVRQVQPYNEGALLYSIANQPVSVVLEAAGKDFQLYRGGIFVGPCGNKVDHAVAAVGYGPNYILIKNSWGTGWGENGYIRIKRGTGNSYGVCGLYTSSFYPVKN
# Sequence of Cytochrome P450 2D6 (Homo sapiens) (P10635 whole entry, looked up): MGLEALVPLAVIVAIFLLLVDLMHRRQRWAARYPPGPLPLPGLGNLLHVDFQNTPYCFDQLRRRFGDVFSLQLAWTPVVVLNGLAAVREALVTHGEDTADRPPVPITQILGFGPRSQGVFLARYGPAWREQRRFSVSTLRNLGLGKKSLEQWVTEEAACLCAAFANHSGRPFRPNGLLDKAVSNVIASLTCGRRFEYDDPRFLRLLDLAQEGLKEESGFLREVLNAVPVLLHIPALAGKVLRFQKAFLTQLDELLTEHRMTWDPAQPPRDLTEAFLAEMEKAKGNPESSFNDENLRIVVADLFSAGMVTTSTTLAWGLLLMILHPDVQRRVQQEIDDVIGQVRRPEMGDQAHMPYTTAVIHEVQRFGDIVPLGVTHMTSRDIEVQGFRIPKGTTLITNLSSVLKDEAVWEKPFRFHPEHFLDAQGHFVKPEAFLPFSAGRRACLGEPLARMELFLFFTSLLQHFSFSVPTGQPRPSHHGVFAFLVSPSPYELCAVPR
# Sequence of Rap guanine nucleotide exchange factor 4 (Homo sapiens) (Q8WZA2 whole entry, looked up): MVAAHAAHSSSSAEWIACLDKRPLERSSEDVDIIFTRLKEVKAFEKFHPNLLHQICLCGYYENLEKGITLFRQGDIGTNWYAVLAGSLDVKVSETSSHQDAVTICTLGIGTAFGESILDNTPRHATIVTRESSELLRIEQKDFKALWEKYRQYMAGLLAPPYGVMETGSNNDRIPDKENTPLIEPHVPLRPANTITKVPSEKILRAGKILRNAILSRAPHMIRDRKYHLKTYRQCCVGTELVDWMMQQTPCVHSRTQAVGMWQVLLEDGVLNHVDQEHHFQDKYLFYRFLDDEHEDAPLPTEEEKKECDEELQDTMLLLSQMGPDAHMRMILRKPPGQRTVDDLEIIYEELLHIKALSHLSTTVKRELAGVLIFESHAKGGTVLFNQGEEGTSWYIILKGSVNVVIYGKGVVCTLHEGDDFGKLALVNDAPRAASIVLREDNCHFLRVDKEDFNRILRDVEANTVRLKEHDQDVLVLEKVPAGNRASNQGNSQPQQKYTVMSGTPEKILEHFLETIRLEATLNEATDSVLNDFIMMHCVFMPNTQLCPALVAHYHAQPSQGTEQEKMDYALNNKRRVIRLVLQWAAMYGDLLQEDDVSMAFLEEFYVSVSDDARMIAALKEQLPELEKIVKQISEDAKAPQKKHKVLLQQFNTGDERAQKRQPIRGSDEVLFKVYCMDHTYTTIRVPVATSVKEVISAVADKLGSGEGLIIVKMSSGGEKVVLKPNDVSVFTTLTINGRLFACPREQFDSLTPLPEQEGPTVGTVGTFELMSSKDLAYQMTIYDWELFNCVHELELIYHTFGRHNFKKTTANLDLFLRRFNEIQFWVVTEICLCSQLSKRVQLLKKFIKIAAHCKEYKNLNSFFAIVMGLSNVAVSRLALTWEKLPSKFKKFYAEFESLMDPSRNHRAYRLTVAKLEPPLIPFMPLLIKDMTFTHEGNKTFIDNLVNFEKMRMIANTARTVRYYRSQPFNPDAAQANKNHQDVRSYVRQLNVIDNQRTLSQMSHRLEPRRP
# Sequence of Calcium and integrin-binding protein 1 (Homo sapiens) (Q99828 whole entry, looked up): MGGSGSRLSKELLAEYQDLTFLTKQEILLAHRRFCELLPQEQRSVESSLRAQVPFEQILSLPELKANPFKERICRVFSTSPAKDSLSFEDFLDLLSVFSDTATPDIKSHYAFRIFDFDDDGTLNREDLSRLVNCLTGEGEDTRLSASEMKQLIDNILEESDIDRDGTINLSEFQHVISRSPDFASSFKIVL
# Sequence of Rap guanine nucleotide exchange factor 3 (Homo sapiens) (O95398 whole entry, looked up): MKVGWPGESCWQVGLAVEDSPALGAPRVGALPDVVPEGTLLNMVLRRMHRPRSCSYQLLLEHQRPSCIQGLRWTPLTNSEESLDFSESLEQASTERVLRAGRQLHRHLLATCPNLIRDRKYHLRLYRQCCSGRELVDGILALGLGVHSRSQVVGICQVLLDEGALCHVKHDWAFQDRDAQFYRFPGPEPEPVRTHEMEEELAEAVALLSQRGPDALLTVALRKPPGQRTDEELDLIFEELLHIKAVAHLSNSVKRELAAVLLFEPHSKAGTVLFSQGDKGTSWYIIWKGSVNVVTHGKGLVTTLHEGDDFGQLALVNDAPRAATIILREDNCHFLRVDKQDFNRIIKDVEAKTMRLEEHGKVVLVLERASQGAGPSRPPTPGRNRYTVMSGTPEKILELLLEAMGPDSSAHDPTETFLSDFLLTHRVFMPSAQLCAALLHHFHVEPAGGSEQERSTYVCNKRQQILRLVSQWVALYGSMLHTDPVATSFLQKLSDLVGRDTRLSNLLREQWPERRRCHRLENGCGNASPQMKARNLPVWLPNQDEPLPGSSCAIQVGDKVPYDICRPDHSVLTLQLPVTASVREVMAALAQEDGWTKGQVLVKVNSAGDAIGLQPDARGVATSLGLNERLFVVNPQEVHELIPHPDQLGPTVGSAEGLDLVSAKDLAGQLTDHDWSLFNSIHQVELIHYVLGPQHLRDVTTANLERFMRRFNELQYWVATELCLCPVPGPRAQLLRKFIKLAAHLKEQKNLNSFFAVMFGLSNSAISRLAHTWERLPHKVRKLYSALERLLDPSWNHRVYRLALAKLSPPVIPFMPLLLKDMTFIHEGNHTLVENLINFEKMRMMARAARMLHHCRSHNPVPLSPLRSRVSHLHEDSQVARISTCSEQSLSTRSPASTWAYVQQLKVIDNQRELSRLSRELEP
# Sequence of Cytochrome P450 2C9 (Homo sapiens) (P11712 whole entry, looked up): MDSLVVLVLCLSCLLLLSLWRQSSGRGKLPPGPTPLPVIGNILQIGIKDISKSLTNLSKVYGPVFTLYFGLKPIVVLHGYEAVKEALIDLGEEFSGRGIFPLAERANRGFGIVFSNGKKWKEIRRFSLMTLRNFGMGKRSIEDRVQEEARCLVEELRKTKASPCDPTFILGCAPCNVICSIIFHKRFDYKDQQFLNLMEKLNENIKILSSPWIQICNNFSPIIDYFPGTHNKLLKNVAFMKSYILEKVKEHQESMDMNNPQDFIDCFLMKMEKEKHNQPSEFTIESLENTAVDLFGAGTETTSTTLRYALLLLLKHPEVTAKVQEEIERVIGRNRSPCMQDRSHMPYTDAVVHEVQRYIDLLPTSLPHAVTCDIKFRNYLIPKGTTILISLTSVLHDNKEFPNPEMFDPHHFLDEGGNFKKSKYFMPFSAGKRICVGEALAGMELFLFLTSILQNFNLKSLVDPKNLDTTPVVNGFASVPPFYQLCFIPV
compound,measurement,setting,value
COc1ccc(-c2cc(=S)ss2)cc1,Potency,[1],inactive
same,Potency,[2],inactive
same,Potency,[3],inactive
same,Potency,[4],inactive
same,Potency,[5],11 µM (active)
same,Potency,[6],inactive
same,Potency,[7],inactive
CC(=O)SCC(CC(=O)c1ccc(C)cc1)C(=O)O (centres undefined),Potency,[1],inactive
same,Potency,[2],inactive
same,Potency,[4],inactive
same,Potency,[8],inactive
c1ccc(CCNc2nc(-c3ccccc3)cs2)cc1,Potency,[1],inactive
same,Potency,[2],inactive
same,Potency,[3],inactive
same,Potency,[4],inactive
same,Potency,[8],5.49 µM (active)
same,Potency,[5],5.49 µM (active)
same,Potency,[9],inactive
same,Potency,[10],inactive
same,Potency,[11],inactive
Cc1nc2ccccc2n1Cc1ccc(Cl)cc1,Potency,[1],inactive
same,Potency,[2],inactive
same,Potency,[3],inactive
same,Potency,[4],inactive
same,Potency,[8],7.76 µM (active)
same,Potency,[5],11 µM (active)
c1ccc2sc(SSc3nc4ccccc4s3)nc2c1,activity change,[1],7.43% [at 1.78 µM] (inactive)
same,Potency,[2],inactive
same,Potency,[3],inactive
same,Potency,[4],inactive
same,Potency,[8],inactive
same,Potency,[5],9.52 µM (active)
O=C(O)c1ccccc1Nc1cccc(C(F)(F)F)c1,Potency,[1],inactive
same,Potency,[2],inactive
same,Potency,[3],inactive
same,Potency,[8],inactive
same,Potency,[5],inactive
same,Potency,[7],inactive
same,Potency,[9],inactive
same,Potency,[10],inactive
same,Potency,[11],inactive
CC(C(=O)O)c1ccc(C(=O)c2ccccc2)s1 (centres undefined),Potency,[1],inactive
same,Potency,[2],inactive
same,Potency,[4],inactive
same,Potency,[8],inactive
same,Potency,[5],15.5 µM (active)
same,Potency,[6],inactive
same,Potency,[7],inactive
CC(COc1ccc(/C=C/c2ccccc2)cc1)[N+](C)(C)C (centres undefined),Potency,[1],inactive
same,Potency,[3],inactive
Cc1ccc(O)c(N=Nc2ccccc2)n1,Potency,[1],inactive
same,Potency,[12],inactive
same,Potency,[3],inactive
same,Potency,Papain (Carica papaya),inactive
same,Potency,[10],inactive
same,Potency,[11],inactive
O=c1[nH]c2ccccc2n1CCCN1CCN(C(c2ccccc2)c2ccccc2)CC1,Potency,[1],inactive
same,Potency,[2],inactive
same,Potency,[8],0.055 µM (active)
same,Potency,[6],23.7 µM (active)
same,Potency,[7],23.7 µM (active)
COc1ccnc2c1CCCCC2S(=O)c1nc2ccccc2[nH]1 (centres undefined),Potency,[1],inactive
same,Potency,[3],inactive
same,Potency,[4],inactive
same,Potency,[8],0.347 µM (active)
same,Potency,[5],9.77 µM (active)
same,Potency,[6],inactive
same,Potency,[7],inactive
Nc1cc(-c2ccncc2)c[nH]c1=O,Potency,[1],inactive
same,Potency,[3],inactive
same,Potency,[4],inactive
same,Potency,[8],12.3 µM (active)
same,Potency,[5],11 µM (active)
same,Potency,[6],inactive
same,Potency,[7],inactive
same,Potency,[9],inactive
same,Potency,[10],inactive
same,Potency,[11],inactive
CC(=O)c1ccc(OCC(=O)N2CCCCC2)cc1,Potency,[1],inactive
same,Potency,[2],inactive
same,Potency,[4],inactive
same,Potency,[8],inactive
same,Potency,[5],inactive
same,Potency,[6],inactive
same,Potency,[7],inactive
O=C(O)/C=C\C(=O)O,Potency,[1],inactive
same,Potency,[2],inactive
same,Potency,[4],inactive
same,Potency,[8],inactive
same,Potency,[5],inactive
same,Potency,[6],inactive
same,Potency,[7],inactive
C#C[C@]1(O)CC[C@H]2[C@@H]3CCC4=Cc5oncc5CC4(C)[C@H]3CCC21C (some centres undefined),Potency,[1],inactive
same,Potency,[3],inactive
same,Potency,Papain (Carica papaya),inactive
C=CCCCCCCCCC(=O)O,Potency,[1],inactive
same,Potency,[2],inactive
same,Potency,[4],inactive
same,Potency,[8],inactive
same,Potency,[5],inactive
same,Potency,[6],inactive
same,Potency,[7],inactive
COC(=O)C1=C(C)NC(C)=C(C(=O)OCC(C)C)C1c1ccccc1[N+](=O)[O-] (centres undefined),Potency,[1],inactive
same,Potency,[2],inactive
same,Potency,[7],26.6 µM (active)
O=C(CS)Nc1ccccc1,Potency,[1],inactive
same,Potency,[3],inactive
same,Potency,[5],4.9 µM (active)
same,Potency,[6],inactive
same,Potency,[7],inactive
O=C1CN(/N=C/c2ccc([N+](=O)[O-])o2)C(=O)N1,Potency,[1],inactive
same,Potency,[2],inactive
same,Potency,[4],inactive
same,Potency,[5],inactive
Cc1ccc(C(=O)c2ccc(CC(=O)O)n2C)cc1,Potency,[1],inactive
same,Potency,[2],inactive
same,Potency,[4],inactive
same,Potency,[8],inactive
same,Potency,[5],inactive and 15.1 µM (active)
same,Potency,[6],inactive
same,Potency,[7],inactive
CO/S(=N\S(=O)(=O)c1ccc(Cl)cc1)c1ccc([N+](=O)[O-])cc1 (centres undefined),Potency,[1],inactive
same,Potency,[3],inactive
CN(C)CCn1nnnc1SCC1=C(C(=O)O)N2C(=O)[C@@H](NC(=O)Cc3csc(N)n3)[C@H]2SC1,Potency,[1],inactive
same,Potency,[2],inactive
same,Potency,[4],inactive
same,Potency,[5],inactive
same,Potency,[6],inactive
same,Potency,[7],inactive
